This note sets out measurements from ChEMBL document CHEMBL1961873, “Compounds: GSK PKIS; Assays: Nanosyn kinase panel” (2012).

Assay [1] addresses Protein kinase C gamma type (Homo sapiens) (UniProt P05129). Conditions: at 1 µM.
The target of assay [2] is T1, Protein kinase C iota type (Homo sapiens) (UniProt P41743).
T1 sequence (whole entry): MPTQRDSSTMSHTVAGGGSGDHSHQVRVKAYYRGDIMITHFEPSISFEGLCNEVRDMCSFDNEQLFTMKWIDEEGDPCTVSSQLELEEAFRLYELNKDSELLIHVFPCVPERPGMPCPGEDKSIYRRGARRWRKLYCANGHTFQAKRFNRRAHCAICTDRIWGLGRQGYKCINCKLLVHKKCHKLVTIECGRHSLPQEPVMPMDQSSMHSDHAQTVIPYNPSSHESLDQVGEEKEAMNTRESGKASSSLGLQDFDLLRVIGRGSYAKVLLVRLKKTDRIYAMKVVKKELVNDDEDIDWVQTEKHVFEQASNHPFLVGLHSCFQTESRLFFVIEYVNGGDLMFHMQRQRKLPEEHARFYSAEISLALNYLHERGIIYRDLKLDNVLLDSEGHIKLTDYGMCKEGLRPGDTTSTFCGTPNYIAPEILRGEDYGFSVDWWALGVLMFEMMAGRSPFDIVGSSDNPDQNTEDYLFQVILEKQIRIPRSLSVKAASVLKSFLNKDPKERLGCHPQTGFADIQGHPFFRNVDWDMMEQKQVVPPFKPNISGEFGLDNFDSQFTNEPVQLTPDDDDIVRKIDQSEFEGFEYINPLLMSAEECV
Conditions: at 0.1 µM.

In assay [3] the target is T1, Protein kinase C iota type (Homo sapiens). To be noted: at 1 µM.
Assay [4] deals with Protein kinase C theta type (Homo sapiens) (UniProt Q04759). To be noted: at 0.1 µM.
Assay [5] shares this target. To be noted: at 1 µM.
Assay [6] deals with Protein kinase C beta type (Homo sapiens) (UniProt P05771). To be noted: at 0.1 µM.
For assay [7] the target is unchanged. Conditions: at 1 µM.
The target in assay [8] is T2, Serine/threonine-protein kinase D1 (Homo sapiens) (UniProt Q15139).
T2 sequence (whole entry): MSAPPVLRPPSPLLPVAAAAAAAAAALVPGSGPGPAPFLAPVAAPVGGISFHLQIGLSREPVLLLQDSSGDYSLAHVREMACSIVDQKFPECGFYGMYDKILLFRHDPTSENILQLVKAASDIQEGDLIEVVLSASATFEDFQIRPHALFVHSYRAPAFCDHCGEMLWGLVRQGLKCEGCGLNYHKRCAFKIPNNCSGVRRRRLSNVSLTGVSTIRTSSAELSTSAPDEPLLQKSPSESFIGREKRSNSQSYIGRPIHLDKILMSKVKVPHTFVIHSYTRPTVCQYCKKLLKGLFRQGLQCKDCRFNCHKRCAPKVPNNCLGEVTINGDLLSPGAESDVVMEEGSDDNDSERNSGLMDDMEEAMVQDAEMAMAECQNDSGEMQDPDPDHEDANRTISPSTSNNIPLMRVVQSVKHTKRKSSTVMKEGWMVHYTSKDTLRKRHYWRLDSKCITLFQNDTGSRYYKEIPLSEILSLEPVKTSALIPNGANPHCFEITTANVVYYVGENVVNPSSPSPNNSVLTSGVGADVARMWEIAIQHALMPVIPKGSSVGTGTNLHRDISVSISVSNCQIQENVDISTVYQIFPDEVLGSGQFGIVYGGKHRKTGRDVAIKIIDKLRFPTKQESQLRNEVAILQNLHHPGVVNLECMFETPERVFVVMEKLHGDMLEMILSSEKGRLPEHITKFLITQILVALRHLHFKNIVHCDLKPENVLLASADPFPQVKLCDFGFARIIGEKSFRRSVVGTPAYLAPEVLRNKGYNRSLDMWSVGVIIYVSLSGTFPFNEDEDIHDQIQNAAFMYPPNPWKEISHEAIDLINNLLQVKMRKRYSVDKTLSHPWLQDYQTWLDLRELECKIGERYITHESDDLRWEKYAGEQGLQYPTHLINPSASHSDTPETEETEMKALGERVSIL
Conditions: at 0.1 µM.

Assay [9] concerns the target T2, Serine/threonine-protein kinase D1 (Homo sapiens). Conditions: at 1 µM.
The target in assay [10] is T3, Serine/threonine-protein kinase D2 (Homo sapiens) (UniProt Q9BZL6).
T3 sequence (whole entry): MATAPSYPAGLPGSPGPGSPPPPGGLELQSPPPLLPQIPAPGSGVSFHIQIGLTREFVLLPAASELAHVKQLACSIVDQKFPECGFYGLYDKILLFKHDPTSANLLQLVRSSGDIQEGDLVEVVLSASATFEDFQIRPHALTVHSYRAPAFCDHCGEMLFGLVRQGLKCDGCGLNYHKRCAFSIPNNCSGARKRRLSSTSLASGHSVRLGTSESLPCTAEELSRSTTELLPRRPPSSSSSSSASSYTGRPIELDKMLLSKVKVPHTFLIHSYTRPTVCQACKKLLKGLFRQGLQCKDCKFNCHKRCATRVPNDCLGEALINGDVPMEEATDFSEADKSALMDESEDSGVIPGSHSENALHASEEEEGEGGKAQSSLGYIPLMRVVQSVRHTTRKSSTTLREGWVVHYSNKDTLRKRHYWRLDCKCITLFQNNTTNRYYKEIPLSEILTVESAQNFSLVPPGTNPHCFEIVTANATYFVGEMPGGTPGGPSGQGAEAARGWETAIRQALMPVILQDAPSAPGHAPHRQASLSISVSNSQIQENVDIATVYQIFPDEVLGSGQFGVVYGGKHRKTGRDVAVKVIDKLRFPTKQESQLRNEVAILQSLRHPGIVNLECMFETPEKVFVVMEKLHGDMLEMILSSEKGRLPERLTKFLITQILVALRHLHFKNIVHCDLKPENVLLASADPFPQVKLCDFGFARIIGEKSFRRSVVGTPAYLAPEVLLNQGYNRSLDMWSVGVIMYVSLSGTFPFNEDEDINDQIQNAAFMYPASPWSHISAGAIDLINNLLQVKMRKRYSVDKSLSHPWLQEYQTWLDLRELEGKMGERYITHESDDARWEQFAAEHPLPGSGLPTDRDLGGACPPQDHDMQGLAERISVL
Conditions: at 0.1 µM.

Assay [11] addresses T3, Serine/threonine-protein kinase D2 (Homo sapiens). Conditions: at 1 µM.
Assay [12] deals with T4, Serine/threonine-protein kinase D3 (Homo sapiens) (UniProt O94806).
T4 sequence (whole entry): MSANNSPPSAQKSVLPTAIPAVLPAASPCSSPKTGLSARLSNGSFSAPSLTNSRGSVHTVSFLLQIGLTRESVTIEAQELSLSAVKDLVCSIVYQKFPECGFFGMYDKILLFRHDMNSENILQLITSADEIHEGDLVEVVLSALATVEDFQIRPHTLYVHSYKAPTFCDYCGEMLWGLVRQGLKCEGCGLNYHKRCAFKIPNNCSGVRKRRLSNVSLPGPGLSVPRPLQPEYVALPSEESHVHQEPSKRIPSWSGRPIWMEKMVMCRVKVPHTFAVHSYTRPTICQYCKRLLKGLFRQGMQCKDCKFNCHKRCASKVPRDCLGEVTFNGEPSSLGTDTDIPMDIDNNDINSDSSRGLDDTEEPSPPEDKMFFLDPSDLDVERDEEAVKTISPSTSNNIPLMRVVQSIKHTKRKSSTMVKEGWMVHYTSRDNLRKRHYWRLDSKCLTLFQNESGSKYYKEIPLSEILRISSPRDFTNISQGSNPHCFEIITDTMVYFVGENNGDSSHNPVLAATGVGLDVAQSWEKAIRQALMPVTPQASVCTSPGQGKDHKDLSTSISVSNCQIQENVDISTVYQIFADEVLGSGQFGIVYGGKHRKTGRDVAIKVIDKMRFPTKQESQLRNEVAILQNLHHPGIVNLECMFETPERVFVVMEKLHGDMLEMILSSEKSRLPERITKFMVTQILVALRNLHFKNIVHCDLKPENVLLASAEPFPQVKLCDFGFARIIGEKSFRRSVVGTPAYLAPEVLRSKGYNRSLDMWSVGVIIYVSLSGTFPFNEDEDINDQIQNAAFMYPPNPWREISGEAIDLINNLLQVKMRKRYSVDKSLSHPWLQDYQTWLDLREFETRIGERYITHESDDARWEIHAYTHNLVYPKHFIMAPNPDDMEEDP
Conditions: at 0.1 µM.

Assay [13] deals with T4, Serine/threonine-protein kinase D3 (Homo sapiens). To be noted: at 1 µM.
Assay [14] has as its target T5, cGMP-dependent protein kinase 1 (Homo sapiens) (UniProt Q13976).
T5 sequence (whole entry): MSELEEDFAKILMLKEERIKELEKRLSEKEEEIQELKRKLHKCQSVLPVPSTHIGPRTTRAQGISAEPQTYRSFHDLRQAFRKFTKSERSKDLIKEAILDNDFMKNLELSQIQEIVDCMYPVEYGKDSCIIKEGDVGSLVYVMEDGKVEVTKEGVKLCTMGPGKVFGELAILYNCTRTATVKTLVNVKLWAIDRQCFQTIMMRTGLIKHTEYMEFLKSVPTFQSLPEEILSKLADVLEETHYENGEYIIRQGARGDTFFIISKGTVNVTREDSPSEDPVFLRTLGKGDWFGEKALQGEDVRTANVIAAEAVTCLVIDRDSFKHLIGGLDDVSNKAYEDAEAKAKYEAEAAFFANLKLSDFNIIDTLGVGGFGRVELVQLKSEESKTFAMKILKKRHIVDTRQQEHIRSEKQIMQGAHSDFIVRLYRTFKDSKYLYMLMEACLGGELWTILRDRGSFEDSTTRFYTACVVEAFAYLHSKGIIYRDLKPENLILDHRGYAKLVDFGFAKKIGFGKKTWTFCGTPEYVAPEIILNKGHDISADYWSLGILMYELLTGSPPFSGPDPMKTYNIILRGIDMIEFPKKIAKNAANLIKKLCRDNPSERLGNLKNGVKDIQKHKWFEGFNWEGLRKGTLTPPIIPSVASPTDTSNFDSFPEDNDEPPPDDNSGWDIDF
Conditions: at 0.1 µM.

Assay [15] concerns the target T5, cGMP-dependent protein kinase 1 (Homo sapiens). Conditions: at 1 µM.
The target of assay [16] is T6, cGMP-dependent protein kinase 2 (Homo sapiens) (UniProt Q13237).
T6 sequence (whole entry): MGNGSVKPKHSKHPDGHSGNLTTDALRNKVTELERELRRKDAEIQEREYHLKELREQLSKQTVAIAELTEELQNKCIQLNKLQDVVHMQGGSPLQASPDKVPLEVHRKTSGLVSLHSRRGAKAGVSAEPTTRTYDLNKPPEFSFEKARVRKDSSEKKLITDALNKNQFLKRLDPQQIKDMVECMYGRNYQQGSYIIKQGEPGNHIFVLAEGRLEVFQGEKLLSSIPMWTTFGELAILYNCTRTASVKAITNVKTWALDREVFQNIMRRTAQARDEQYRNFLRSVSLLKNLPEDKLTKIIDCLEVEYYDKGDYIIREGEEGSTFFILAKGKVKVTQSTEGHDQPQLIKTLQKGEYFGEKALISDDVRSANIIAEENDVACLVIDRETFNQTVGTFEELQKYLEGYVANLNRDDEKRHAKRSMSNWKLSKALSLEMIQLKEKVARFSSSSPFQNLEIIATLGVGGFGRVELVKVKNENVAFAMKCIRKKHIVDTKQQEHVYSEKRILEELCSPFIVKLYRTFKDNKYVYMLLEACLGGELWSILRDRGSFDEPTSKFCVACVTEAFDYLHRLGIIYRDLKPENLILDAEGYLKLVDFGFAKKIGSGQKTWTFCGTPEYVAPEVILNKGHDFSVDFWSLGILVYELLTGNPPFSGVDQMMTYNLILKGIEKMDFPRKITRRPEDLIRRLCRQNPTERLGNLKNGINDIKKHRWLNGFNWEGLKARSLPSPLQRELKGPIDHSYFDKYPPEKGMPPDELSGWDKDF
Conditions: at 0.1 µM.

For assay [17], the target named is T6, cGMP-dependent protein kinase 2 (Homo sapiens). Conditions: at 1 µM.
The target in assay [18] is T7, cAMP-dependent protein kinase catalytic subunit PRKX (Homo sapiens) (UniProt P51817).
T7 sequence (whole entry): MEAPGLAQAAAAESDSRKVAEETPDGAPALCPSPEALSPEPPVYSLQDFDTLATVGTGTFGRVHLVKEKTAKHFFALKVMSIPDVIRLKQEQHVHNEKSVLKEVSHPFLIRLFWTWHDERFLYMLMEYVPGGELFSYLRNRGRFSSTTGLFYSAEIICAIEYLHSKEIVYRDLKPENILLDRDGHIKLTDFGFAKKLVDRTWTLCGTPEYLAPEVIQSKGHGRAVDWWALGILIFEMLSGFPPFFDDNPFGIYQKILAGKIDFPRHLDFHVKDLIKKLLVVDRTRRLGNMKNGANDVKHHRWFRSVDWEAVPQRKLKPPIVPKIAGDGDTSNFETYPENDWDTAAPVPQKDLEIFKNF
To be noted: at 0.1 µM.

In assay [19] the target is T7, cAMP-dependent protein kinase catalytic subunit PRKX (Homo sapiens). Conditions: at 1 µM.
Assay [20] concerns the target Rho-associated protein kinase 1 (Homo sapiens) (UniProt Q13464). To be noted: at 0.1 µM.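 Further: values are mean percent inhibition of ROCK1.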

The term inhibition denotes the drop in the measured response relative to a control, in per cent.

Protein kinase C theta type (Homo sapiens), sequence (Q04759 whole entry, looked up): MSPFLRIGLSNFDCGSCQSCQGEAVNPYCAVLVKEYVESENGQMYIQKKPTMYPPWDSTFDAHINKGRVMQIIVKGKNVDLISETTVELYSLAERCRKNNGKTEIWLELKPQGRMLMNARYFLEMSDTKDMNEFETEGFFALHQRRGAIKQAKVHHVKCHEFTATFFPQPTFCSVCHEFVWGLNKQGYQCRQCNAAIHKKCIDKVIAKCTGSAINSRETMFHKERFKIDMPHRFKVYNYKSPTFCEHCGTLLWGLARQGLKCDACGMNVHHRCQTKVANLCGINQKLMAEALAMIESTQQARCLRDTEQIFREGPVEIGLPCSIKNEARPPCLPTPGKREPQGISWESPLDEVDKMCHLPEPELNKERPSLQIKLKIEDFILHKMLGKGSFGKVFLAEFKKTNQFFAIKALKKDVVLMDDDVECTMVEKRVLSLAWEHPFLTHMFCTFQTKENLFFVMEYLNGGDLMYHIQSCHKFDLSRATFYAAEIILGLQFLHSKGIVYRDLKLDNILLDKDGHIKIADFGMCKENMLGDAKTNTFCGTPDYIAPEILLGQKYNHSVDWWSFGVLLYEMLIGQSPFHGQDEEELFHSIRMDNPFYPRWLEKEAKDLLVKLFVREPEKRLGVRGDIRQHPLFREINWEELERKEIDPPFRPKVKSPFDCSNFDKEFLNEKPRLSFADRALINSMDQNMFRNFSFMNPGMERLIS
Protein kinase C beta type (Homo sapiens), sequence (P05771 2-671 limits assumed): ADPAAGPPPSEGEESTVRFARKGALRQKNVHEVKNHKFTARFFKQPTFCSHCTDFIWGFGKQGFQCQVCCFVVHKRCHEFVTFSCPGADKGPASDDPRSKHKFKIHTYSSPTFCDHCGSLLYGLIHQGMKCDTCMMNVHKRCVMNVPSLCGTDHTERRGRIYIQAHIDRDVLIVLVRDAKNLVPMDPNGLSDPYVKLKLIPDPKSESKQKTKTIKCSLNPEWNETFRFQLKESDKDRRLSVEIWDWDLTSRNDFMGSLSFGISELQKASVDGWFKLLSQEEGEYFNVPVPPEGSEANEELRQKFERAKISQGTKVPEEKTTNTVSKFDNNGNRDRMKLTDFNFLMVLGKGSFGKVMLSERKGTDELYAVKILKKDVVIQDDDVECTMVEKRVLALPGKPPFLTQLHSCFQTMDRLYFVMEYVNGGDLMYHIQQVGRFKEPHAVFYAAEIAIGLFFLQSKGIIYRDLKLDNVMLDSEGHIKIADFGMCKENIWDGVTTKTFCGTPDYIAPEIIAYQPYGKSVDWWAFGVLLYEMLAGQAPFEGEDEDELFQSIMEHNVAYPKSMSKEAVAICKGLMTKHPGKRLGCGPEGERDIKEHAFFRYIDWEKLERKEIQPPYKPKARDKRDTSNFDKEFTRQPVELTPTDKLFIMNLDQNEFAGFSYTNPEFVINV
Rho-associated protein kinase 1 (Homo sapiens), sequence (Q13464 2-1354 limits assumed): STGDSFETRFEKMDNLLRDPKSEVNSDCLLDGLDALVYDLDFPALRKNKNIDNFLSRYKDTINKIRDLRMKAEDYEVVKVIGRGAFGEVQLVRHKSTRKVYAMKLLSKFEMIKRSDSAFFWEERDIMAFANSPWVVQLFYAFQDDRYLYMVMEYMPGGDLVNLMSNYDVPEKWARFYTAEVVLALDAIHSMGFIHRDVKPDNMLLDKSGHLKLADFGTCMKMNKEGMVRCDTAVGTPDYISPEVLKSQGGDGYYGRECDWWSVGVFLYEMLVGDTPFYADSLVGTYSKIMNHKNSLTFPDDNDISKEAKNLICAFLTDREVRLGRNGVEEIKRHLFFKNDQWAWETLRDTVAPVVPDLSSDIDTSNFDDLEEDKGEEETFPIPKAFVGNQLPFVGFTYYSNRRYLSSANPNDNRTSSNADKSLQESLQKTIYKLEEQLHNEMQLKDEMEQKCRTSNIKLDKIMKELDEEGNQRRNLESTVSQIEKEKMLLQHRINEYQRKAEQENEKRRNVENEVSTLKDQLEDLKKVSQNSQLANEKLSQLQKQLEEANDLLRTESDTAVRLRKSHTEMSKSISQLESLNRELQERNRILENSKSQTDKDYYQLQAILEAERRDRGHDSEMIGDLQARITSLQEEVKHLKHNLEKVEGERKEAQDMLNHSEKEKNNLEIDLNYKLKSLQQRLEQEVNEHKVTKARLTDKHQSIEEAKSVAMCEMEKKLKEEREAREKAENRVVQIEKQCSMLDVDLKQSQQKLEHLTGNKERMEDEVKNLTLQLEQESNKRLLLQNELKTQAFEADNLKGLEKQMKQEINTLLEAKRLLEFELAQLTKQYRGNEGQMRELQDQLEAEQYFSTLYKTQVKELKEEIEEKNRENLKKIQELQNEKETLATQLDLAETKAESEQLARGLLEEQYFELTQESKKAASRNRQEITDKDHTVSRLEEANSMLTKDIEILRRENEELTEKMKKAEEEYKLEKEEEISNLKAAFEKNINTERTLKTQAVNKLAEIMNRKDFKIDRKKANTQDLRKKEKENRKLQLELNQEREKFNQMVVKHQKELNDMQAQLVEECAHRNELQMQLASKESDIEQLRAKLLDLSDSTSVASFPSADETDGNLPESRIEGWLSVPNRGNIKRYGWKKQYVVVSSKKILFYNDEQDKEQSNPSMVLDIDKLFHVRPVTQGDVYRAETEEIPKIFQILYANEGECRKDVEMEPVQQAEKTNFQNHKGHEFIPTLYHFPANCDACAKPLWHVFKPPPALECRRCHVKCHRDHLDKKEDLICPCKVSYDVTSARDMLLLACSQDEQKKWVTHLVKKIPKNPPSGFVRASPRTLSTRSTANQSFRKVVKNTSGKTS

For the compound `CCN(CC)S(=O)(=O)c1ccc(OC)c(Nc2ncc(-c3ccccc3)o2)c1`, the inhibition in assay [1] is 3.98%; in assay [2], 0.63%; in assay [3], -0.91%; in [4] it was 1.36%; in assay [5], 1.38%; in assay [6] it was 0.23%. Also, the inhibition in assay [7] is 1.41%; in [8] it was 1.66%; in [9], 0.39%; in assay [10], 0.75%; in assay [11] it was 1.51%; in [12], -0.55%. In addition, the inhibition is 0.06% in assay [13]; 0.75% in [14]; 0.61% in assay [15]; 0.25% in assay [16]; 0.95% in assay [17]; 0.38% in assay [18]. For the same compound, the inhibition is 0.62% in [19] and 0.86% in assay [20].

Consider `CC1=C(C(=O)Nc2cc(Cl)c3[nH]ncc3c2)C(c2ccc(C(F)(F)F)cc2)CC(=O)N1` (stereo not given), for which the inhibition came to 3.46% in assay [1]; 1.43% in assay [2]; 1.11% in [3]; 5.67% in assay [4]; 28.3% in [5]; 1.98% in [6]. Further, the inhibition in assay [7] was determined as 2.19%; in assay [8] it was 2.79%; in assay [9], 6.51%; in assay [10] it was 3.43%; in [11] it was 7.46%; in [12] it was 4.09%. The inhibition in assay [13] worked out at 7.2%; in assay [14], 27.6%; in [15] it was 67.9%; in assay [16] it was 16.9%; in assay [17] it was 59.7%; in [18], 44.8%. The results for the inhibition in [19] and in [20] were 79.7% and 70.7%, respectively.
